Compound activity: PubChem, National Center for Advancing Translational Sciences (NCATS)
ClpP mod – qHTS Assay for Activators of ClpP | AID 651965, 2013 | ATP-dependent Clp protease proteolytic subunit (Bacillus subtilis (strain 168)), P80244 | Potency, µM (top dose mostly 57.5 µM) | 1.9% of 340,000 active | purified B. subtilis ClpP, FRET peptide cleavage, 20 min; active = well fitted falling curve with a large enough effect; inconclusive = small, poorly fitted or top-dose-only effect; inactive = no such curve, though single readings can be large or run the other way; also: the source files actives as falling curves though it sought activators and does not explain the sign; nearly all actives have a fitted effect of over 65% in size
Target sequence (P80244 whole entry, looked up): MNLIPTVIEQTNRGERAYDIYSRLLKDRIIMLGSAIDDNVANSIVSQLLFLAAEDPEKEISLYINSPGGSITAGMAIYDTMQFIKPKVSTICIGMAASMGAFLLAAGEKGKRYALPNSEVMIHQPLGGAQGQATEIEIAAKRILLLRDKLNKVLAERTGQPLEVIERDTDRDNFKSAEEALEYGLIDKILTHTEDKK
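FRET quenching reversal measured ClpP activation: 10 microg/mL B. subtilis ClpP at pH 8 with the FRET-FV decapeptide, read at 430 nm after 320 nm excitation. The 20-min minus 0-min signal was scaled between DMSO/no-enzyme wells and ADEP (5.8 microM final).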
ALOX12 inh – inhibitors of human 12S-lipoxygenase ALOX12; purified 12hLO, xylenol orange hydroperoxide absorbance; Potency, µM (highest dose often 108 µM), usual class: inhibitors; P18054; 1.1% of 580,000 active; active = well fitted inhibition curve with a large enough effect; inconclusive = small, poorly fitted or top-dose-only effect, or another doubt; inactive = no such curve, though single readings can be large or run the other way
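Purified human 12hLO at 150 nM in 25 mM Hepes, 0.01% Triton X-100, pH 7.0, preincubated 15 min at room temperature with compound. Reaction started with 40 uM arachidonic acid, 30 min at room temperature. Hydroperoxide measured by Fe-xylenol orange, 573/405 nm absorbance ratio.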
KCNH2 WT inh – KCNH2 (human, wildtype) channel inhibition | Q12809 | U2OS, BacMam KCNH2, thallium flux FluxOr; stronger effect = lower value | activity change, % at 1.84 µM | 0.37% of 340,000 active;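 active = maximum activity change below -70%; inconclusive = maximum activity change between -70% and -50%; inactive = maximum activity change above -50%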
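U2OS cells were transduced with wild-type KCNH2 virus (2.03 x 10^8 / mL) for 4 h at room temperature, then cultured overnight at 37 C. Thallium flux was read with FluxOr dye. Rate constants were normalized to DMSO controls.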
BCR signal inh – chronic active BCR signaling inhibition. ABC-DLBCL IkBa-CBG/CBR reporter, luminescence ratio, 4 h. Potency, µM (series often up to 46.1 µM), usual class: inhibitors. 0.05% of 340,000 active; active = well fitted inhibition curve with a large enough effect in the signal ratio, with a control signal flat, not every such curve was filed as active; inconclusive = small, poorly fitted or top-dose-only effect, or effect the other way, or a change in a side signal; the % refers to the signal ratio
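TMD8 ABC-DLBCL cells carrying doxycycline-inducible green luciferase fused to IkappaBalpha plus unfused red luciferase were exposed to compounds (up to 46 uM) for 4 hrs at 37C. Activity came from the overlap-corrected green/red luminescence ratio.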
LDHA block – blocks human lactate dehydrogenase A; P00338; AID 1347041; 0.15% of 480,000 active; activity change, % (values are at about 110 or 230 µM); purified LDHA, NADH/diaphorase-resazurin fluorescence; stronger effect = lower value; in the data active = activity change below about -30%; inconclusive = mostly about -25% to -30%
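Human LDH5 (2 nM) was incubated with 0.06 mM NADH and 0.2 mM pyruvate for 5 min at room temperature in Tris pH 7.4. Remaining NADH was coupled through diaphorase/resazurin, and resorufin fluorescence was read at 0 and 20 min.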
KCNH2 3.1 inh – KCNH2 3.1 (human) potassium channel inhibition; U2OS KCNH2 3.1, thallium flux FluxOr; stronger effect = lower value; activity change, % (tested at about 1.8 µM); 0.95% of 340,000 active; AID 720553;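 active = maximum activity change below -70%; inconclusive = maximum activity change from -70% to -50%; inactive = maximum activity change above -50%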;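 also: thallium influx rate constant from kinetic fluorescence after stimulation buffer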
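Steps: virus added to U2OS suspension (4 h, RT, dark); medium with 10% FBS added, cells plated, 37 C overnight; FluxOr/Red40 loading buffer 45 min RT; stimulation buffer, 2 min kinetic read; rate constant normalized.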
Hits are given with their value; ! = not confirmed by another sample. Rows were chosen to be rich in hits. Some 3% of all compounds tested hit in one or more screens of this group.

`CCOCCCNC(=O)c1cnc2sc(N3CCCCCC3)nn2c1=O` gave ClpP mod 16µM, ALOX12 inh inactive and LDHA block inactive.
Screening Cc1ccc(CNC(=O)CN2C(=O)c3ccccc3S2(=O)=O)cc1 returned ALOX12 inh inactive, KCNH2 WT inh inactive, BCR signal inh inactive, LDHA block inactive and KCNH2 3.1 inh inactive.
`Cc1ccc(-c2cc(C(=O)NCc3ccco3)c3ccccc3n2)s1` gave ClpP mod 32µM, ALOX12 inh 25µM!, KCNH2 WT inh inactive, BCR signal inh inactive, LDHA block inactive and KCNH2 3.1 inh inactive.
COc1ccccc1C(=O)Nc1ccnn1C1CCN(CCCc2ccccc2)CC1 was read as ClpP mod inactive, ALOX12 inh inactive, KCNH2 WT inh -105, BCR signal inh inactive, LDHA block inactive and KCNH2 3.1 inh -103.
Screening COc1ccc(CN2CC(OCc3ccccc3F)CN(C(=O)C3=NNC(=O)CC3)CC2=O)cc1 (centres undefined) returned ALOX12 inh inactive.
O=C(O)CN1C(=O)/C(=C\c2cc(Br)ccc2OCc2ccc([N+](=O)[O-])cc2)SC1=S was read as ClpP mod inactive, ALOX12 inh 8.9µM, KCNH2 WT inh inactive, BCR signal inh inconclusive, LDHA block inactive and KCNH2 3.1 inh inactive.
Screening CNC(=O)NC(=O)C(C)OC(=O)c1cc2c(s1)CCCCC2 (centres undefined) returned ClpP mod inactive, ALOX12 inh inactive, KCNH2 WT inh inactive, BCR signal inh inactive, LDHA block inactive and KCNH2 3.1 inh -98.0.
Screening Cc1ccc(N/N=C/c2ccc(F)c(F)c2)cc1 returned ALOX12 inh inconclusive and LDHA block inactive.
For Cc1cc(=O)oc2cc(OCC(=O)NCCCN3CCOCC3)ccc12 the results were ClpP mod 28.2µM, ALOX12 inh inactive, KCNH2 WT inh inactive, LDHA block inactive and KCNH2 3.1 inh inactive.
For O=C(CCS(=O)(=O)c1nc(-c2cccs2)cc(C(F)(F)F)n1)Nc1cccc(O)c1 the results were ClpP mod inactive, ALOX12 inh inactive and LDHA block inactive.
`Cc1c(NC(=O)c2cc(-c3ccccc3)nc3ccccc23)c(=O)n(-c2ccccc2)n1C` gave ClpP mod inactive, ALOX12 inh inactive, KCNH2 WT inh inactive, BCR signal inh inconclusive, LDHA block inactive and KCNH2 3.1 inh inactive.
For O=C1CCN(C(=O)c2cc3ccccc3[nH]2)CCCC(CO)CCN1 (centres undefined) the results were ALOX12 inh inactive.
For CCN(CC)CCCNC(=O)c1c2c(nc3ccccc13)C(=O)N(C1CCCCC1)C2 the results were ClpP mod 14µM, ALOX12 inh inactive and LDHA block inactive.
`O=C(NCc1ccc(Cl)cc1)c1cnc(N2CCCCC2)c2ccccc12` gave ClpP mod 28µM, ALOX12 inh inactive and LDHA block inactive.
O=C(NCCCn1ccnc1)c1cc(-c2ccc(Cl)cc2)nc2ccccc12 was read as ClpP mod inconclusive, ALOX12 inh inactive, KCNH2 WT inh -79, BCR signal inh inactive, LDHA block inactive and KCNH2 3.1 inh -82.
O=C(CSc1oc(-c2ccc(F)cc2)nc1S(=O)(=O)c1ccc(Cl)cc1)c1ccccc1 was read as ClpP mod inactive, ALOX12 inh inconclusive and LDHA block inactive.
`O=C(O)CC/C(=N\NC(=O)c1ccncc1)c1ccccc1` gave ClpP mod inactive, ALOX12 inh inactive, KCNH2 WT inh -134, BCR signal inh inactive, LDHA block inactive and KCNH2 3.1 inh -161.
`N#Cc1c(N)oc(-c2ccco2)c1-c1ccco1` gave ClpP mod 25µM, ALOX12 inh inconclusive, KCNH2 WT inh inactive, BCR signal inh inconclusive, LDHA block inactive and KCNH2 3.1 inh inactive.
COc1ccc(C(=O)Nc2ccc(N3CCN(Cc4ccccc4)CC3)cc2)cc1 was read as ALOX12 inh inactive, KCNH2 WT inh inactive, BCR signal inh inactive, LDHA block inactive and KCNH2 3.1 inh -85.0.
For O=C(NCC1CCCCN1)c1cc(OCC(F)(F)F)ccc1OCC(F)(F)F (centres undefined) the results were ClpP mod inactive, ALOX12 inh 1.5µM!, KCNH2 WT inh inactive, BCR signal inh inconclusive, LDHA block inactive and KCNH2 3.1 inh inactive.
For O=C1OCc2cc(NC(=O)C3CCCO3)ccc21 (centres undefined) the results were ClpP mod inactive, ALOX12 inh inactive, KCNH2 WT inh inactive, BCR signal inh inactive, LDHA block inactive and KCNH2 3.1 inh inactive.
`CN(CCC(N)=O)Cc1ccccc1OCC(O)CN1CCc2ccccc2C1` (centres undefined) gave ALOX12 inh inactive.
`CCc1ccc(-c2nc3cc(NC(=O)c4cccnc4)ccc3o2)cc1` gave ALOX12 inh inconclusive and LDHA block inactive.
CSc1nc2c(=S)[nH]c(=S)[nH]c2s1 was read as ClpP mod inactive, ALOX12 inh 14µM and LDHA block inactive.
Screening Cc1ccc(C)c(-c2[nH]c3ccccc3c2C=O)c1 returned ALOX12 inh inactive and LDHA block inactive.
Screening CC(=O)Nc1ccc(Nc2nc(-c3sc(C)nc3C)cs2)cc1 returned ClpP mod inactive, ALOX12 inh 16µM!, KCNH2 WT inh inactive, BCR signal inh inconclusive, LDHA block inactive and KCNH2 3.1 inh inactive.
For O=C(Nc1cccc(S(=O)(=O)Nc2ccccc2F)c1)c1ccco1 the results were ClpP mod inactive, ALOX12 inh inactive, KCNH2 WT inh inactive, BCR signal inh inactive, LDHA block inactive and KCNH2 3.1 inh inactive.
For Cc1cc(/C=C2\NC(=S)N(C)C2=O)ccc1N1CCCC1 the results were ALOX12 inh inactive, KCNH2 WT inh -80, BCR signal inh inactive and LDHA block inactive.
Screening Cc1cccc(OCC(=O)N2CCC(N3CCOCC3)CC2)c1 returned ClpP mod inactive, ALOX12 inh 1.6µM, KCNH2 WT inh inactive, BCR signal inh inconclusive, LDHA block inactive and KCNH2 3.1 inh inactive.
For Cc1ccc(C)c(OCC(=O)NCC(C)(C)N2CCOCC2)c1 the results were ClpP mod inactive, ALOX12 inh inactive, KCNH2 WT inh inactive, BCR signal inh inconclusive, LDHA block inactive and KCNH2 3.1 inh inactive.
`Cn1c(SCC(=O)Nc2cc(F)ccc2F)nc2c(=O)[nH]cnc21` gave ALOX12 inh inconclusive and LDHA block inactive.
Screening Cc1ccc(C(=O)Nc2nc3nc(C)cc(=O)n3[nH]2)cc1 returned ClpP mod inactive, ALOX12 inh inactive and LDHA block -70.
For CCN(CC)c1nn2c(=O)c(C(=O)NCCc3cccc(C)c3)cnc2s1 the results were ClpP mod 11µM, ALOX12 inh inactive and LDHA block inactive.
